The results in this text go back to article PMC3218832.

Some targets named below: RELARELA (p65 homodimer) (Homo sapiens, UniProt Q04206 1-307); p50p50 homodimer (Homo sapiens, UniProt P19838 7-356); RELB subunit;p50 subunit (Homo sapiens;Homo sapiens, UniProt Q01201;P19838 120-401;7-356).
What all share (experiment): protein binding microarray; high values mean tight binding
Conditions in all cases: dsDNA, one strand shown

Another assay concerns the target T1, p52p52 homodimer (Homo sapiens, UniProt Q00653 4-332).
T1 sequence: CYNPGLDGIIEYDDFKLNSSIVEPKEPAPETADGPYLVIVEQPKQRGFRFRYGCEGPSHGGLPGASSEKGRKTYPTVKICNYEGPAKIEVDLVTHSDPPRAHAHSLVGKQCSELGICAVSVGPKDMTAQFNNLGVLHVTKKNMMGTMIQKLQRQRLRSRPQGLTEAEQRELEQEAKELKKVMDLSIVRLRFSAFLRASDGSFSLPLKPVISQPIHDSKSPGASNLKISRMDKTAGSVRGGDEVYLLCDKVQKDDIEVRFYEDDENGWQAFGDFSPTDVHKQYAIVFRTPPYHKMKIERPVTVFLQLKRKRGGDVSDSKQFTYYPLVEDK

Assay [1] concerns the target RELA (p65) subunit of heterodimer;p50 subunit (Homo sapiens;Homo sapiens, UniProt Q04206;P19838 1-307;7-356).
Assay [2] has as its target RELA (p65) subunit of heterodimer;p52 subunit (Homo sapiens;Homo sapiens, UniProt Q04206;Q00653 1-307;4-332).
The target of the next assay is T2, RELB subunit;p52 subunit (Homo sapiens;Homo sapiens, UniProt Q01201;Q00653 120-401;4-332).
T2 sequence 1: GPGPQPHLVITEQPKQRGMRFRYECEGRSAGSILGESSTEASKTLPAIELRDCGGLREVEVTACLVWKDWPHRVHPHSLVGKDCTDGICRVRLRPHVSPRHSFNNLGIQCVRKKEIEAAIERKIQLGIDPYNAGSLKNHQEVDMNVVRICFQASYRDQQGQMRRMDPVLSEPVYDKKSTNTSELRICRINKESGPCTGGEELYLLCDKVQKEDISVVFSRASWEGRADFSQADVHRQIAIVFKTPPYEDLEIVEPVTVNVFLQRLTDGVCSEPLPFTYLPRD
T2 sequence 2: T1 sequence

Assay [3] addresses C-Rel subunit;p50 subunit (Homo sapiens;Homo sapiens, UniProt Q04864;P19838 1-285;7-356).
The target of assay [4] is T3, C-Rel subunit;p52 subunit (Homo sapiens;Homo sapiens, UniProt Q04864;Q00653 1-285;4-332).
T3 sequence 1: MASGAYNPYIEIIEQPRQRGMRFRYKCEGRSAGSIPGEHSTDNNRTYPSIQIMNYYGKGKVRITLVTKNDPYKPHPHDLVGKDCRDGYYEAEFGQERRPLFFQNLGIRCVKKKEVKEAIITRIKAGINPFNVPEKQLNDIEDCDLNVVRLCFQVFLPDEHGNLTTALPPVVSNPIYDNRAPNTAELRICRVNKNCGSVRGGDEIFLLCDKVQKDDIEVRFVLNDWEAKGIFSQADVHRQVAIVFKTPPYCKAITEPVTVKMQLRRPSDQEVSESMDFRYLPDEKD
T3 sequence 2: T1 sequence

Sequence of p50p50 homodimer (P19838 7-356): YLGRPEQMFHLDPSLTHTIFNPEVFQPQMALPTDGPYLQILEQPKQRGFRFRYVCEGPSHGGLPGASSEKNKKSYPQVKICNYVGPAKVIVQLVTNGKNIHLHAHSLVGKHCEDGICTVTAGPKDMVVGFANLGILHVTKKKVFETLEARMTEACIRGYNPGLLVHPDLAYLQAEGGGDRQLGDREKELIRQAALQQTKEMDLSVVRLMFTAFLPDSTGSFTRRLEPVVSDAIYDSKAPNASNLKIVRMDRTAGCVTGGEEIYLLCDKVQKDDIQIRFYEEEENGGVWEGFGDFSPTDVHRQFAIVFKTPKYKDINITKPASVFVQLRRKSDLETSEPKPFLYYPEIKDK
Sequence of RELA (p65) subunit of heterodimer;p50 subunit (Q04206 1-307, chain 1 of 2): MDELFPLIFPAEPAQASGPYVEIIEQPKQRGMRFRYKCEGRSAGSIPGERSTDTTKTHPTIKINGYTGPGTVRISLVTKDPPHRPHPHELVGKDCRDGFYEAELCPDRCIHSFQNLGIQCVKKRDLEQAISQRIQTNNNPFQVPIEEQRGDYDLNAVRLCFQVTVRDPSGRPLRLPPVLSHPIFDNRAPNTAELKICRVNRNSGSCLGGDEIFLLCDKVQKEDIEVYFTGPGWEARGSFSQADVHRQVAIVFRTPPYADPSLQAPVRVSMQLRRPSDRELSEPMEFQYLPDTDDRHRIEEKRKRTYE
Sequence of RELA (p65) subunit of heterodimer;p50 subunit (P19838 7-356, chain 2 of 2): as the sequence (P19838 7-356) above
Sequence of RELARELA (p65 homodimer) (Q04206 1-307): as the sequence (Q04206 1-307, chain 1 of 2) above

GAGGGCATCCC: the binding signal with RELARELA (p65 homodimer) was 0.359 z-score; with p50p50 homodimer it was -0.785 z-score; in the assay with p52p52 homodimer, -0.256 z-score; in assay [1], -0.318 z-score; in assay [2] it was -0.398 z-score; with RELB subunit;p50 subunit, -0.647 z-score. Moreover, the binding signal with RELB subunit;p52 subunit was -0.505 z-score; in assay [3], -0.179 z-score; in [4], -0.277 z-score.

For AGAATGCTCCC, the binding signal with RELARELA (p65 homodimer) is -0.506 z-score; in the assay with p50p50 homodimer, -0.551 z-score; with p52p52 homodimer, -0.418 z-score; in assay [1], -0.467 z-score; in assay [2] it was -0.621 z-score; with RELB subunit;p50 subunit it was -0.576 z-score. The binding signal in the assay with RELB subunit;p52 subunit is -0.823 z-score; in assay [3], -0.92 z-score; in assay [4], -0.456 z-score.

For the sequence CAGTGTTTCCT, the binding signal with RELARELA (p65 homodimer) was 0.51 z-score; with p50p50 homodimer, -0.616 z-score; with p52p52 homodimer, -0.52 z-score; in assay [1], -0.47 z-score; in assay [2] it was -0.473 z-score; in the assay with RELB subunit;p50 subunit, -0.831 z-score. Also, the binding signal with RELB subunit;p52 subunit is -0.677 z-score; in [3] it was -0.349 z-score; in [4] it was -0.285 z-score.

For the sequence CGGAAATCCCT, the binding signal with RELARELA (p65 homodimer) is 2.44 z-score; with p50p50 homodimer, 1.09 z-score; with p52p52 homodimer it was 1.3 z-score; in assay [1], 1.35 z-score; in assay [2], 1.25 z-score; with RELB subunit;p50 subunit, 0.939 z-score. Moreover, the binding signal is 1.47 z-score with RELB subunit;p52 subunit, 1.21 z-score in assay [3] and 1.56 z-score in assay [4].

Turning to AAGGGGGCCCC, the binding signal with RELARELA (p65 homodimer) was -0.0322 z-score; with p50p50 homodimer it was 0.728 z-score; in the assay with p52p52 homodimer it was 0.786 z-score; in [1] it was 0.441 z-score; in [2] it was 0.981 z-score; with RELB subunit;p50 subunit it was 0.694 z-score. Also, the values for the binding signal (in the assay with RELB subunit;p52 subunit; in assay [3]; in assay [4]) were 1.04 z-score, 0.532 z-score and 0.709 z-score, respectively.

With GGGATCGTCCT, the binding signal with RELARELA (p65 homodimer) is 0.173 z-score; in the assay with p50p50 homodimer it was -0.724 z-score; with p52p52 homodimer it was 0.0256 z-score; in [1], -0.544 z-score; in [2], -0.296 z-score; in the assay with RELB subunit;p50 subunit, -0.598 z-score. Moreover, the binding signal with RELB subunit;p52 subunit is -0.614 z-score; in assay [3], -0.493 z-score; in assay [4], -0.166 z-score.

For the sequence CGAGACGTCCT, the binding signal with RELARELA (p65 homodimer) is -0.768 z-score; with p50p50 homodimer, -1.33 z-score; in the assay with p52p52 homodimer, -0.73 z-score; in [1], -1.16 z-score; in assay [2], -0.933 z-score; with RELB subunit;p50 subunit, -1.07 z-score. Besides, the figures for the binding signal (in the assay with RELB subunit;p52 subunit; in [3]; in assay [4]) were -0.949 z-score, -1.55 z-score and -0.864 z-score, respectively.

For CGAAGATCCCC, the binding signal was -0.0141 z-score with RELARELA (p65 homodimer); 0.983 z-score in the assay with p50p50 homodimer; 1.06 z-score with p52p52 homodimer; 1.41 z-score in assay [1]; 1.15 z-score in assay [2]; 1.5 z-score in the assay with RELB subunit;p50 subunit. The binding signal was 1.11 z-score in the assay with RELB subunit;p52 subunit, 1.04 z-score in assay [3] and 1.05 z-score in [4].

With GAATTATTCCC, the binding signal with RELARELA (p65 homodimer) was 1.89 z-score; with p50p50 homodimer it was 0.532 z-score; with p52p52 homodimer, 0.423 z-score; in [1], 0.97 z-score; in assay [2], 0.744 z-score; in the assay with RELB subunit;p50 subunit, 0.44 z-score. Besides, the binding signal in the assay with RELB subunit;p52 subunit is 0.413 z-score; in [3], 1.16 z-score; in [4] it was 0.686 z-score.

As to CAAGAGATCCT, the binding signal with RELARELA (p65 homodimer) is -0.295 z-score; with p50p50 homodimer, -1.92 z-score; in the assay with p52p52 homodimer, -0.611 z-score; in assay [1], -1.27 z-score; in assay [2], -1.22 z-score; with RELB subunit;p50 subunit it was -0.959 z-score. Moreover, the binding signal in the assay with RELB subunit;p52 subunit was -0.999 z-score; in assay [3] it was -1.42 z-score; in assay [4], -1.16 z-score.

As for AAGGACTCCCC, the binding signal with RELARELA (p65 homodimer) turned out to be 0.78 z-score; with p50p50 homodimer, 0.758 z-score; with p52p52 homodimer, 0.493 z-score; in assay [1] it was 0.844 z-score; in assay [2], 0.665 z-score; in the assay with RELB subunit;p50 subunit it was 0.692 z-score. In addition, the binding signal came out at 0.442 z-score with RELB subunit;p52 subunit, 0.76 z-score in [3] and 0.388 z-score in [4].

Take CGAAAGATCCC: the binding signal with RELARELA (p65 homodimer) was 0.0219 z-score; with p50p50 homodimer it was -0.089 z-score; with p52p52 homodimer it was -0.151 z-score; in assay [1], -0.0254 z-score; in assay [2], -0.0507 z-score; with RELB subunit;p50 subunit it was 0.0265 z-score. Further, the values for the binding signal (in the assay with RELB subunit;p52 subunit; in assay [3]; in assay [4]) were -0.282 z-score, -0.258 z-score and -0.147 z-score, respectively.

For AAAGAAGTCCT, the binding signal is -0.118 z-score in the assay with RELARELA (p65 homodimer); -0.972 z-score with p50p50 homodimer; -0.456 z-score in the assay with p52p52 homodimer; -0.815 z-score in assay [1]; -0.873 z-score in assay [2]; -0.926 z-score with RELB subunit;p50 subunit. For the same sequence, the results for the binding signal (with RELB subunit;p52 subunit; in [3]; in assay [4]) were -0.875 z-score, -0.558 z-score and -0.645 z-score, respectively.

CGAGTTCTCCC: the binding signal in the assay with RELARELA (p65 homodimer) is 0.00528 z-score; with p50p50 homodimer, 0.1 z-score; with p52p52 homodimer, -0.0592 z-score; in assay [1], 0.0957 z-score; in assay [2], -0.132 z-score; with RELB subunit;p50 subunit, 0.367 z-score. Moreover, the binding signal with RELB subunit;p52 subunit was 0.182 z-score; in assay [3] it was -0.0444 z-score; in [4], -0.16 z-score.

AGGTTACCCCT: the binding signal with RELARELA (p65 homodimer) is -0.124 z-score; with p50p50 homodimer, 0.813 z-score; with p52p52 homodimer, 0.514 z-score; in assay [1], 0.468 z-score; in assay [2], 0.804 z-score; in the assay with RELB subunit;p50 subunit, 0.84 z-score. Moreover, the binding signal in the assay with RELB subunit;p52 subunit is 1.36 z-score; in assay [3], 0.567 z-score; in [4], 0.609 z-score.
